Compound activity (PubChem)
Pf Dd2 inh = qHTS Primary assay for Inhibitors of Plasmodium falciparum Dd2 growth in vitro. P. falciparum Dd2 growth, SYBR Green, 72 h. Potency, µM (titrated, usually from 28.9 µM), actives largely listed as inhibitors. 120,000 compounds, 4.3% hits; active = well fitted inhibition curve with a large enough effect; note: nearly all actives have a fitted effect of over 65% in size
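Infected erythrocytes (Dd2, 0.3% parasitemia, 2.5% hematocrit final) are added to compound in RPMI-1640/Albumax II medium, grown 72 h at 37C in low oxygen, then lysed with saponin/Triton-X containing SYBR Green and read by fluorescence.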
Of the large screens only hits and unclear results are named; the others gave an inactive call. Many of the other results were omitted from the sample, so hits are more common in it than they were.

O=C(NCc1ccncc1)C1CN(Cc2ccoc2)CC12CCOCC2 (stereo not given)	none
COc1nccc(N2CCC(CC(=O)NCCN3CCCCC3)CC2)n1	none
Cc1ccn2c(Nc3ccc(F)cc3)c(-c3ccc(C)o3)nc2c1	Pf Dd2 inh 10µM
Cc1nc2c(NS(=O)(=O)c3cccc(C#N)c3)cccn2n1	none
CC(=O)C1=C(c2ccc(Cl)cc2)N(C(C)=O)n2c(nnc2C2CCCCC2)S1	Pf Dd2 inh 1µM
Cc1ccc(CN2CCc3nc(N4CCN(c5ccccc5F)CC4)ncc3C2)cc1C	none
CCNC(=O)c1n[nH]c2c1CN(C(=O)c1cccc(Cl)c1)CC2	none
O=C(COc1cccc(F)c1)c1ccc2c(c1)N(CC(=O)N1CCOCC1)C(=O)CO2	none
C=CCCC(CN1CCCC1)Oc1ccc(-c2ccccc2)nn1 (stereo not given)	Pf Dd2 inh 11.2µM
Cc1ccc(CNC(=O)N2CC(Oc3cccc(-c4nc(C)no4)c3)C2)cc1	none
COC(=O)c1cccc(C(=O)N2CCC(Cc3nc(-c4ccc(F)cc4)no3)CC2)c1	Pf Dd2 inh 10µM
O=C1CCN(Cc2cccnc2)CCCC(C(=O)NC2CCCC2)CCN1 (stereo not given)	none
COc1ccc(-n2c(=O)c3c(n2Cc2ccccc2)CN(C(=O)c2ccnn2C)CC3)cc1	none
COC[C@@H]1CN(C(=O)c2cc(Cl)ccc2OC)C[C@H]1C(N)=O	none
CNC(=O)[C@@H]1C[C@H](n2cc(C(C)(C)NC(=O)c3ccccc3OC)nn2)CN1	none
NC(=O)COc1ccc(C(=O)N[C@@H]2CN(C(=O)Nc3cccc(C(F)(F)F)c3)CCC[C@H]2O)cc1	none
Brc1ccc(CN2CCC(c3nc4ncccc4[nH]3)CC2)cc1	none
Cn1c(=O)c2c(-c3cccc(Br)c3)n(C(C)(C)CO)cc2n(C)c1=O	none
O=C(C1CCCC1)N1CC2(CCN(Cc3cccnc3)CC2)Cc2ccccc21	Pf Dd2 inh 10µM
COc1cccc(-c2noc(CCCC(=O)N[C@H]3C[C@@H]4OCC[C@H]34)n2)c1	none
COCCC1(NC(=O)c2ccccc2)CCN(Cc2cn[nH]c2-c2cccs2)CC1	Pf Dd2 inh 8.9µM
CCC1c2nccn2CCCN1C(=O)Cc1ccc(OC)cc1 (stereo not given)	Pf Dd2 inh 7.1µM
COCCNC(=O)c1cc(-c2ccccc2Oc2ccccc2)cc2ncn(C)c12	none
CCCCn1cc(S(=O)(=O)c2ccc(C)c(C)c2)c(=O)c2cc(F)c(N3CCCC(C)C3)cc21 (stereo not given)	none
CNC(=O)C1(N2CCC[C@H]2C(=O)N2CCOCC2)COC1	none
O=c1c2sc3ccccc3c2n(Cc2cccc(C(F)(F)F)c2)c(=O)n1Cc1ccc(F)cc1	Pf Dd2 inh 11.2µM
CSc1cccc(NC(=O)C2CCN(c3nc4ccccc4[nH]3)CC2)c1	none
C#CCNC(=O)C[C@@H]1O[C@H](CNC(=O)c2ccc(C)cc2)[C@@H](O)[C@H]1O	none
CC1CCCCN1C(=O)c1cc(-c2ccc(Br)cc2)on1 (stereo not given)	none
O=C(c1ccccc1)N1CCC(N2CC3CCCN3C2=O)CC1 (stereo not given)	none
CCCCNC(=O)Cc1csc2nc(C)c(-c3cc(C)n(-c4cccc(Cl)c4)n3)c(=O)n12	Pf Dd2 inh 7.9µM
COc1ccc(/C=C/C(=O)Nc2ccc(C)cc2)cc1	none
COC1CN(C2CCN(C(=O)c3cccnc3C)CC2)C12CCOCC2 (stereo not given)	none
Cc1ccc(-c2nc3cnccn3c2NCCC(=O)O)cc1	none
CCOC(=O)C1CCN(C(=O)c2c[nH]c3ncccc23)CC1	none
COc1ccc(-c2nc3n(n2)C(c2ccccc2F)C(C(=O)Nc2cccnc2)=C(C)N3)cc1OC (stereo not given)	Pf Dd2 inh 10µM
CCC(=O)N1CCC(C(NC(=O)c2ccccc2)C(=O)NCc2ccccc2)CC1 (stereo not given)	none
CCC(=O)C1=C(c2ccc(Cl)cc2)N(C(=O)CC)n2c(C)nnc2S1	Pf Dd2 inh 2.8µM
CC(C)(C)C1CCC2(CC1)NC(=O)N(CC(=O)NC1CCc3ccccc31)C2=O (stereo not given)	none
CC(C)N1C(=O)C2(CCCC2)C1C(=O)NCCCN1CCCC1 (stereo not given)	none
COc1cccc(-c2cn3c(n2)sc2cc(C(=O)NCCc4ccccc4)ccc23)c1	none
COCCOc1ccc2c(n1)CCN(C(=O)CCc1ccccc1)C2	none
CN1CCC(Oc2nccnc2N2CCc3ccccc3C2)C1 (stereo not given)	Pf Dd2 inh 8.9µM
COc1ccc(C(=O)N2CCC[C@H]2c2nc(-c3ccc(F)cc3)no2)c(OC)c1	none
CCc1nc2c(c(-c3ccc(OC)cc3)n1)CN([S+](=O)([O-])c1cccc(C(F)(F)F)c1)CC2	none
CCCN1CCCC12Cc1ccccc1CN(C(=O)CCCC(=O)O)C2 (stereo not given)	none
CCN1CCC2(CCC1=O)CN(Cc1nc3c(cnn3C)c(=O)[nH]1)CCN2C (stereo not given)	none
O=C(c1ccc(Cl)cc1)N1CCn2c(nn(-c3ccc(C(F)(F)F)cc3)c2=O)C1	none
O=C(Cc1ccccc1F)N1CCCC(c2nc(C3CCOCC3)no2)C1 (stereo not given)	none
CCN1CCN(Cc2nc3cc(NC(=O)c4cccc([N+](=O)[O-])c4)ccc3n2CC)CC1	Pf Dd2 inh 7.94µM
O=C1[C@@H]2C[C@@H](CN2Cc2ccc3c(c2)OCO3)Oc2ccccc2N1CC1CC1	Pf Dd2 inh 12.6µM
CCn1ncc(N2CCC(NC(=O)c3cccs3)CC2)cc1=O	none
COc1ccc(C(=O)NC2CCN(c3cc(-c4cccs4)[nH]n3)C2)c(C)c1 (stereo not given)	none
CN1C(=O)c2cccn2CC1CNC(=O)C1CCCC1 (stereo not given)	none
COCCNc1ncc(-c2ccc(N3CCOCC3)cc2)c2c1OCC2	none
CCn1cc(CN2C[C@@H](CO)[C@H](NC(=O)C3CC3)C2)cn1	none
NCCCC(=O)N1CCCC(N2CCN(Cc3ccc4c(c3)OCO4)CC2)C1 (stereo not given)	none
O=C(NC1CCCC1)c1ccc2nnc(-c3cncc(Cl)c3)n2c1	none
O[C@@H]1CCN(Cc2nc(C3(O)CCN(CC4CCCCC4)CC3)cs2)C1	none
CCOC(=O)c1c(NC(=O)c2ccc(C)cc2)sc2c1CCCCC2	none
Cc1ccc(NC(=O)C2CCN(S(=O)(=O)c3ccc4[nH]c5c(c4c3)CCCCC5)CC2)cc1	Pf Dd2 inh 11µM
Cc1cc(Nc2ncncc2-c2nc(-c3ccccc3)no2)ccc1F	none
CCOC(=O)C1CCN(S(=O)(=O)c2cc3c4c(c2)C(C)C(=O)N4CCC3)CC1 (stereo not given)	none
CCOc1ccc2c(c1)c(=O)c(S(=O)(=O)c1ccc(CC)cc1)cn2CC	none
CN(CCc1nc2ccc(Cl)cc2[nH]1)c1cc(C2CC(O)C2)nc(N)n1 (stereo not given)	none
COc1ccc(CCN2CC(NCc3ccc(-n4cccn4)cc3)CC2=O)cc1 (stereo not given)	none
c1ccc(-c2nnc3ccc(Nc4ccc(N5CCOCC5)cc4)nn23)nc1	none
